Experimental data taken from PubChem BioAssay (EPA / NIEHS).
Active and inactive are the calls of the source. The calls were made as follows: active = hit-call score of the fitted dose curve at least 0.9, where 1 is the maximum; inactive = score below 0.9.

Experiments:
[1] = ATG_GLI_CIS: Attagene CIS-FACTORIAL HepG2 Assay for human Zinc Finger Protein GLI1 (AID 2282945); settings: HepG2, Attagene cis-factorial reporter mRNA, GLI element; actives raise or lower the signal
Procedure, shortened: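 Bidirectional curve fits relative to DMSO, using reporter mRNA levels from RT-PCR plus capillary electrophoresis. Cells were HepG2 transiently carrying cis-regulated reporter constructs, harvested 24 h after dosing.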

[2] = molecular target: Bile acid receptor (Homo sapiens) (UniProt Q96RI1); assay: ATG_IR1_CIS: Attagene CIS-FACTORIAL HepG2 Assay for human Nuclear Receptor Subfamily 1 Group H Member 4 (NR1H4), IR1 submotif (AID 2282946); settings: IR1 reporter transcription, actives raise or lower the signal
Procedure, shortened: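 HepG2 cells transiently transfected with multiplexed cis-element reporter units read endogenous transcription factor activity. After 24 h compound exposure, reporter mRNA was quantified by RT-PCR, fluorescent labelling, HpaI digestion and capillary electrophoresis; bidirectional fitting versus DMSO baseline.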

[3] = ATG_ISRE_CIS: Attagene CIS-FACTORIAL HepG2 Assay for human Interferon Regulatory Factor 1 (IRF1) binding to an Interferon-Stimulated Response Element (ISRE) (AID 2282948); settings: HepG2 ISRE cis-reporter (Attagene), mRNA transcription readout; actives raise or lower the signal
Procedure, shortened: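 Signal reflects induction or loss of ISRE-linked reporter mRNA in transiently transfected HepG2 cells after a 24 h treatment, detected by fluorescent RT-PCR fragments on capillary electrophoresis and normalised to DMSO.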

[4] = ATG_M_32_CIS: Attagene CIS-FACTORIAL HepG2 Assay for M32 Transcription Factor (Internal Marker) (AID 2282949); settings: HepG2 Attagene cis-factorial M32 reporter, mRNA; actives raise or lower the signal;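 also: background control marker of the multiplexed CIS panel rather than a real target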
Procedure, shortened: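 Using DMSO as baseline, bidirectional curve fits were applied to reporter mRNA signals. These came from transiently transfected HepG2 cells exposed for 24 h, with RNA analysed by RT-PCR, FAM primer extension, HpaI digestion and CE.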

[5] = ATG_M_06_CIS: Attagene CIS-FACTORIAL HepG2 Assay for M06 Transcription Factor (Internal Marker) (AID 2282950); settings: HepG2 Attagene CIS-FACTORIAL M06 internal marker reporter; actives raise or lower the signal
Procedure, shortened: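 Cells (HepG2, transiently carrying cis-driven reporter units) receive chemical for 24 h before RNA isolation. Reporter cDNA is PCR-amplified, FAM-labelled by primer extension, HpaI-digested and sized on a capillary analyser.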

[6] = molecular target: Hypoxia-inducible factor 1-alpha (Homo sapiens) (UniProt Q16665); assay: ATG_HIF1a_CIS: Attagene CIS-FACTORIAL HepG2 Assay for human Hypoxia Inducible Factor 1 (HIF1A) (AID 2282951); settings: HepG2 Attagene cis-factorial HIF1a reporter transcription; actives raise or lower the signal
Procedure, shortened: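 RT-PCR/capillary electrophoresis fluorescence readout of reporter transcripts from endogenous-TF-driven cis elements in transfected HepG2 cells, 24 h exposure; activity fitted in both directions against DMSO controls.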

[7] = molecular target: Hepatocyte nuclear factor 6 (Homo sapiens) (UniProt Q9UBC0); assay: ATG_HNF6_CIS: Attagene CIS-FACTORIAL HepG2 Assay for human Hepatocyte Nuclear Factor 6 (HNF6) (AID 2282952); settings: HepG2 Attagene cis-factorial HNF6 reporter transcription; actives raise or lower the signal
Procedure, shortened: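 First, HepG2 cells were transfected with the multiplexed cis reporter library and dosed with chemical for 24 h. Next, RNA was reverse-transcribed, PCR-amplified and fluorescently labelled. Finally, HpaI-digested fragments were read by capillary electrophoresis.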

[8] = molecular target: Heat shock factor protein 1 (Homo sapiens) (UniProt Q00613); assay: ATG_HSE_CIS: Attagene CIS-FACTORIAL HepG2 Assay for human Heat Shock Transcription Factor 1 (HSE) (AID 2282953); settings: HepG2 HSE cis-reporter, Attagene RNA transcription; actives raise or lower the signal
Procedure, shortened: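 Liver-derived HepG2 cells carry transiently introduced multiple reporter units governed by cis promoters. Reporter RNA measured 24 h post-dose through reverse transcription, PCR amplification, fluorescent labelling and capillary electrophoresis, normalised to DMSO.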

[9] = ATG_MRE_CIS: Attagene CIS-FACTORIAL HepG2 Assay for human Metal Responsive Element (MRE) (AID 2282954); settings: HepG2 MRE cis-reporter transcription, Attagene multiplex; actives raise or lower the signal
Procedure, shortened: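 Multiplexed cis-reporter assay in human HepG2 liver cells, 24 h incubation with test chemical. Reporter transcripts measured by RT-PCR and capillary electrophoresis; values from bidirectional curve fitting versus DMSO.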

[10] = ATG_PBREM_CIS: Attagene CIS-FACTORIAL HepG2 Assay for human Phenobarbital-responsive Enhancer Module (PBREM) (AID 2282955); settings: HepG2 PBREM cis-reporter, Attagene multiplexed transcription; actives raise or lower the signal
Procedure, shortened: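 Reporter mRNA read by RT-PCR, 6-FAM primer extension, HpaI digestion and capillary electrophoresis. Transfected HepG2 cells, 24 h compound exposure. Gain or loss of signal fitted bidirectionally relative to DMSO baseline.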

[11] = molecular target: Paired box protein Pax-6 (Homo sapiens) (UniProt P26367); assay: ATG_Pax6_CIS: Attagene CIS-FACTORIAL HepG2 Assay for human Paired Box 6 (PAX6) (AID 2282956); settings: HepG2 CIS-FACTORIAL PAX6 reporter transcription, RNA readout; actives raise or lower the signal
Procedure, shortened: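 Values derive from bidirectional curve fitting of reporter mRNA signal relative to DMSO. HepG2 cells bearing transfected cis-regulated MRTUs were exposed for 24 h; transcripts were read by RT-PCR and capillary electrophoresis.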

[12] = ATG_PXRE_CIS: Attagene CIS-FACTORIAL HepG2 Assay for human Pregnane X Receptor Element (PXRE) (AID 2282957); settings: HepG2 Attagene CIS-FACTORIAL PXRE reporter, mRNA; actives raise or lower the signal
Procedure, shortened: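 After a 24 h chemical incubation, total RNA from transfected HepG2 cells was reverse-transcribed and reporter cDNA amplified, FAM-labeled, HpaI-digested and sized by capillary electrophoresis. DMSO served as baseline for bidirectional curve fitting.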

[13] = ATG_PPRE_CIS: Attagene CIS-FACTORIAL HepG2 Assay for human Peroxisome Proliferator-activated Response Element (PPRE) (AID 2282958); settings: HepG2 PPRE cis-element reporter, Attagene transcription factor profiling; actives raise or lower the signal
Procedure, shortened: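 Read-out: fluorescent reporter mRNA fragments resolved by capillary electrophoresis after RT-PCR. HepG2 cells carried transiently transfected PPRE-driven cis reporter constructs and were dosed for 24 h; gain or loss of signal fitted relative to DMSO.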

[14] = ATG_Sox_CIS: Attagene CIS-FACTORIAL HepG2 Assay for human SRY-box transcription factor (SOX) (AID 2282960); settings: HepG2 Attagene cis-factorial SOX reporter, mRNA; actives raise or lower the signal
Procedure, shortened: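 Read-out: fluorescent RT-PCR products of SOX1-linked reporter transcripts resolved by capillary electrophoresis, fitted bidirectionally against DMSO. Transiently transfected HepG2 cells, 24 h after chemical exposure, endogenous transcription factor activity.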

[15] = molecular target: Transcription factor Sp1 (Homo sapiens) (UniProt P08047); assay: ATG_Sp1_CIS: Attagene CIS-FACTORIAL HepG2 Assay for human Specificity Protein 1 (Sp1) (AID 2282961); settings: HepG2 Sp1 cis-reporter transcription, actives raise or lower the signal
Procedure, shortened: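 Read-out: fluorescence of 6-FAM-labeled, HpaI-digested RT-PCR products separated by capillary electrophoresis. HepG2 cells carried transfected cis-element reporter units and were exposed to chemicals for 24 h; gain or loss of signal fitted relative to DMSO.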

[16] = ATG_SREBP_CIS: Attagene CIS-FACTORIAL HepG2 Assay for human Sterol Regulatory Element Binding (SREBP) (AID 2282962); settings: HepG2 Attagene cis-factorial SREBP reporter, mRNA; actives raise or lower the signal
Procedure, shortened: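 Values derive from bidirectional curve fitting with DMSO as baseline. The underlying measurement is reporter mRNA from cis-element-regulated units in transiently transfected HepG2, quantified by RT-PCR and capillary electrophoresis after 24 h exposure.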

[17] = molecular target: Signal transducer and activator of transcription 3 (Homo sapiens) (UniProt P40763); assay: ATG_STAT3_CIS: Attagene CIS-FACTORIAL HepG2 Assay for human Signal Transducer and Activator of Transcription 3 (STAT3) (AID 2282963); settings: HepG2, Attagene cis-factorial STAT3 reporter transcription; actives raise or lower the signal
Procedure, shortened: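 Cis-factorial format: endogenous transcription factors in HepG2 drive transfected reporter units. After 24 h treatment, reporter RNA was reverse-transcribed, amplified, FAM-labelled and HpaI-digested before CE analysis; activity scored in both directions against DMSO.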

[18] = ATG_GRE_CIS: Attagene CIS-FACTORIAL HepG2 Assay for human Glucocorticoid Response Elements (GRE) (AID 2282947); settings: HepG2 GRE cis-reporter, Attagene multiplex mRNA; actives raise or lower the signal
Procedure, shortened: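 Multiplexed cis-reporter mRNA induction, HepG2, 24 h post-dose. RT-PCR, FAM-labelled, HpaI-digested amplicons by CE. Bidirectional fit vs DMSO.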

[19] = ATG_RORE_CIS: Attagene CIS-FACTORIAL HepG2 Assay for human RAR-related Orphan Receptor Element (RORE) (AID 2282959); settings: HepG2 Attagene cis-factorial RORE reporter, mRNA; actives raise or lower the signal
Procedure, shortened: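 Readout: fluorescent reporter mRNA by RT-PCR plus capillary electrophoresis, 24 h after dosing transfected HepG2 cells. Endogenous transcription factor activity on a cis promoter element is measured. Gain or loss of signal fitted against DMSO.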

[20] = ATG_TA_CIS: Attagene CIS-FACTORIAL HepG2 Assay for human TA Basal Promoter (AID 2282964); settings: HepG2 Attagene CIS-factorial TA basal promoter reporter; actives raise or lower the signal
Procedure, shortened: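 Background internal-marker endpoint from a 52-component HepG2 cis-reporter panel. Cells treated 24 h; reporter transcripts quantified via RT-PCR and CE fluorescence against DMSO baseline.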

Measured: AC50

Sequence of Transcription factor Sp1 (Homo sapiens) (P08047 whole entry, looked up): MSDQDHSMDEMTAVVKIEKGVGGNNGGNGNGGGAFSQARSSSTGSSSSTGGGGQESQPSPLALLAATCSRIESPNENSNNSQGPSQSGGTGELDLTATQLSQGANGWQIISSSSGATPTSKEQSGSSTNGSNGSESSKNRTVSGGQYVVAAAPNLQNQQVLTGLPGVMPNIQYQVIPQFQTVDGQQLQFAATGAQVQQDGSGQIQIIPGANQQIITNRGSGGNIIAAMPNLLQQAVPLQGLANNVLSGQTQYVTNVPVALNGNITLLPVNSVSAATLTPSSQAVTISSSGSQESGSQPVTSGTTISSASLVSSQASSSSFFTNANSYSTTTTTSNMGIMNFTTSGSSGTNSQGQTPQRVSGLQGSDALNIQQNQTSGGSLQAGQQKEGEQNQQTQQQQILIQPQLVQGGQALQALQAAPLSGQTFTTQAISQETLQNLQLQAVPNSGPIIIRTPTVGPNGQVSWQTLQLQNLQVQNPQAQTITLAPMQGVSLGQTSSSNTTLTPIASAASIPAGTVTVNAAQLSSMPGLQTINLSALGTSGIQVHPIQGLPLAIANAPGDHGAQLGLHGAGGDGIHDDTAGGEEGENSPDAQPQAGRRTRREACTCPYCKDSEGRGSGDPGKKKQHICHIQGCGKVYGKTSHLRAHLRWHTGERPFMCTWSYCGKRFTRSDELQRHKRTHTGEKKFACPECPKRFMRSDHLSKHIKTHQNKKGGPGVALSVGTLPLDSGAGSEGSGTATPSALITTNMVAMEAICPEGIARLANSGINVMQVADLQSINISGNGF
Sequence of Hypoxia-inducible factor 1-alpha (Homo sapiens) (Q16665 whole entry, looked up): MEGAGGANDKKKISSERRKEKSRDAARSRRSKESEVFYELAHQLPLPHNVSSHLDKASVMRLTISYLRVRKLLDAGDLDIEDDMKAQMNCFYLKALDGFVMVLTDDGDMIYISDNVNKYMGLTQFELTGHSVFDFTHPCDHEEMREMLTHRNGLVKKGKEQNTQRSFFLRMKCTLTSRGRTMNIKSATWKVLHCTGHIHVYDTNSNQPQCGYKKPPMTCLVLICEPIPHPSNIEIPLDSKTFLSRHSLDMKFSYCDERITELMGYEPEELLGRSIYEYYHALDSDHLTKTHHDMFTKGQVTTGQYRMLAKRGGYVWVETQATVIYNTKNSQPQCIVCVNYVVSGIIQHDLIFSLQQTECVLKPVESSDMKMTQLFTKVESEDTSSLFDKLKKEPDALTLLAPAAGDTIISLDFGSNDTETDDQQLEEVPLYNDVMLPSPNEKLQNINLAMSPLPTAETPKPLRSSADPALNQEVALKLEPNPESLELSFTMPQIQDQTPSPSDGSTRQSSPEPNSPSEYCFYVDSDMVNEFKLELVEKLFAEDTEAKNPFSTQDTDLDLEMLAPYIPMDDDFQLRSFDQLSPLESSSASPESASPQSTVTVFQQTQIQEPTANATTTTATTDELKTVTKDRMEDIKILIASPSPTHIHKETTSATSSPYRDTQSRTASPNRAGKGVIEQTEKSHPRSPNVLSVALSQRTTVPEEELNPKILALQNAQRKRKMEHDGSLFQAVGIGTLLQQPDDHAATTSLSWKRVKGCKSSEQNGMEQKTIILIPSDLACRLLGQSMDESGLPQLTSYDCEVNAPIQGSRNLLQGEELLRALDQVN
Sequence of Heat shock factor protein 1 (Homo sapiens) (Q00613 whole entry, looked up): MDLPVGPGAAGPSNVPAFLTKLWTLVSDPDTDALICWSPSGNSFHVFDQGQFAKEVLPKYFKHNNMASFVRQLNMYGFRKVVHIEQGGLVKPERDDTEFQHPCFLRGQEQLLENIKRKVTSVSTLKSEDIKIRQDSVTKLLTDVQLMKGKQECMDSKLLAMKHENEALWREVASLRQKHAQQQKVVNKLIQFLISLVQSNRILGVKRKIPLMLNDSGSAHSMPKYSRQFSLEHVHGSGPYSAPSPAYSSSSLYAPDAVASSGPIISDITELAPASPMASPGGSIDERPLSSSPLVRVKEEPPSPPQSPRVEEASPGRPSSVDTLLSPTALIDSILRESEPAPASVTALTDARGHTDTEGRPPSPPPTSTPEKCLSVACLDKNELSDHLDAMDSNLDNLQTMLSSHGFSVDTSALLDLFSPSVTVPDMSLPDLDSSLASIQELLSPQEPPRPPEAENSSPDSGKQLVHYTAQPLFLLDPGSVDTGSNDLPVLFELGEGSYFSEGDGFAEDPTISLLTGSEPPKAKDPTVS
Sequence of Signal transducer and activator of transcription 3 (Homo sapiens) (P40763 whole entry, looked up): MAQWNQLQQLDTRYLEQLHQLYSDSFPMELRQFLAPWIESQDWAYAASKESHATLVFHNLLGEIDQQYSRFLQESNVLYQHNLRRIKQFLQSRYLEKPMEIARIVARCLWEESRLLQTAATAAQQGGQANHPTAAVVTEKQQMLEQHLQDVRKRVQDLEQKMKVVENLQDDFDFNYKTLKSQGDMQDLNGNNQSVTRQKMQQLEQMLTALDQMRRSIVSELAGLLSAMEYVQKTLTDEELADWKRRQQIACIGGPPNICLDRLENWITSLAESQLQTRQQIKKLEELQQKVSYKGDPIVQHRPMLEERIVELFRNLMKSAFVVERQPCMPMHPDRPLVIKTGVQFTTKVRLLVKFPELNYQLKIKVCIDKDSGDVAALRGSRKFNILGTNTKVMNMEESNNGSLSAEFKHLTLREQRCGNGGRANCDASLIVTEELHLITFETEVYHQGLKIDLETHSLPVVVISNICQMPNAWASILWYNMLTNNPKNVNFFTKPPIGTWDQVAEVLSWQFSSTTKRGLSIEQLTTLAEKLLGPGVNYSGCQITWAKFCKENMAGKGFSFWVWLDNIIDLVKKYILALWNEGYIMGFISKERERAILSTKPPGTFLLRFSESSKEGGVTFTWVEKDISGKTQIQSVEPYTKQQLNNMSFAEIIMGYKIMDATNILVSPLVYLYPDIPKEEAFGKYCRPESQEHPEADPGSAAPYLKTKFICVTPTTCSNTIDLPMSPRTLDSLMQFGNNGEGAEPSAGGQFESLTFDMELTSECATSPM
Sequence of Hepatocyte nuclear factor 6 (Homo sapiens) (Q9UBC0 whole entry, looked up, the tested form may be a part): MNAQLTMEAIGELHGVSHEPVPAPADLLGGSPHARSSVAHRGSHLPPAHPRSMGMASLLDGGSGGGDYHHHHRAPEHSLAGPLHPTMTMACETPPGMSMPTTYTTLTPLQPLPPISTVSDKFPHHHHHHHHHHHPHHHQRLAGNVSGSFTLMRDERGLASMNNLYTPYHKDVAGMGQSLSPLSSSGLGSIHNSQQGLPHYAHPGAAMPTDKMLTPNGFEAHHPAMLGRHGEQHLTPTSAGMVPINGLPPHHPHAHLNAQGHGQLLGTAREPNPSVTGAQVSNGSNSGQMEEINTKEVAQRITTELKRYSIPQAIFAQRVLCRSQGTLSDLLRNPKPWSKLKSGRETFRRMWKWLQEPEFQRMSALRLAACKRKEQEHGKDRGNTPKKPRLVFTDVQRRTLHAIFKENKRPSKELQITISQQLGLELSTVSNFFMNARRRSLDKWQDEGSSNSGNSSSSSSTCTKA
Sequence of Bile acid receptor (Homo sapiens) (Q96RI1 whole entry, looked up): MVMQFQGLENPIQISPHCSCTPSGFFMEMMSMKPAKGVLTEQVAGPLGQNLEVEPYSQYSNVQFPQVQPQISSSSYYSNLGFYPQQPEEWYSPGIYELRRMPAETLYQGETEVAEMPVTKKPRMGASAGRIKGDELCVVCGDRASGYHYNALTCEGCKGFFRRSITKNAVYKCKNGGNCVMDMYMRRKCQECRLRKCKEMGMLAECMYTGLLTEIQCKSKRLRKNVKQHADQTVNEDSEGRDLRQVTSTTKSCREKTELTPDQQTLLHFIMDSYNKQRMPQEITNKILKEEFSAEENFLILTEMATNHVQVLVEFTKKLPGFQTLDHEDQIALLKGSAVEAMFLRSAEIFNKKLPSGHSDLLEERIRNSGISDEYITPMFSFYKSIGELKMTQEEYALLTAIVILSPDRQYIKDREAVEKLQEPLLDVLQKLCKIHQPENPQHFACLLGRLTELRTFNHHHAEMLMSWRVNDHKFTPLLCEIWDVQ
Sequence of Paired box protein Pax-6 (Homo sapiens) (P26367 whole entry, looked up): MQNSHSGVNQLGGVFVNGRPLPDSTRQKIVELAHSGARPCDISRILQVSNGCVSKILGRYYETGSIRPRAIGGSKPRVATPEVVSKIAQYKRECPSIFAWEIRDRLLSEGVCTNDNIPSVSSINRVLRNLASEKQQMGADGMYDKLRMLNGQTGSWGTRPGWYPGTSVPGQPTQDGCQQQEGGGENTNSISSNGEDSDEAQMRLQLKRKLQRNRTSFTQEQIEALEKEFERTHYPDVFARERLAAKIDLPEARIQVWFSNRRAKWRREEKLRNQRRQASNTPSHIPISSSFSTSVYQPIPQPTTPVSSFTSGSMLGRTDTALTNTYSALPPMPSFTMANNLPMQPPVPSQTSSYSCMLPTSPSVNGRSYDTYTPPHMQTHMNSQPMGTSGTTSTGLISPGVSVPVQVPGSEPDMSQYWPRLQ

C=C(C)C(=O)OCCOCCOC(=O)C(=C)C
inactive: [1] | [2] | [3] | [4] | [5] | [6] | [7] | [8] | [9] | [10] | [11] | [12] | [13] | [14] | [15] | [16] | [17]

CN(C)CCC=C1c2ccccc2CCc2ccccc21
inactive: [1] | [2] | [18] | [4] | [5] | [7] | [8] | [10] | [11] | [13] | [19] | [14] | [17] | [20]
active: [3] 21.5 µM | [9] 43.2 µM | [12] 13.2 µM | [15] 45.3 µM

CCC(=O)OC(C)(C)C1CC=C(C)CC1 (stereo not drawn)
inactive: [1] | [2] | [3] | [4] | [5] | [6] | [7] | [8] | [9] | [10] | [11] | [13] | [19] | [14] | [15] | [16] | [17] | [20]
active: [12] 27.4 µM

NC(N)=S
inactive: [1] | [2] | [18] | [5] | [6] | [7] | [9] | [10] | [11] | [12] | [19] | [14] | [15] | [17]
